The target of test [1] is Oxysterols receptor LXR-alpha (Homo sapiens) (UniProt Q13133). Kind of test: ATG_LXRa_TRANS: Attagene TRANS-FACTORIAL HepG2 Assay for human Liver X Receptor alpha (LXRa) (AID 2282980). The settings on record: HepG2 Attagene TRANS reporter, LXRa transactivation. In a few lines:
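HepG2 cells transiently transfected with GAL4-UAS reporter units for chimeric NR-Gal4 proteins, exposed to chemicals for 24 h. Reporter mRNA quantified by RT-PCR and capillary electrophoresis; gain of signal fitted relative to DMSO.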

In test [2] the target is Oxysterols receptor LXR-beta (Homo sapiens) (UniProt P55055). Kind of test: ATG_LXRb_TRANS: Attagene TRANS-FACTORIAL HepG2 Assay for human Liver X Receptor beta (LXRb) (AID 2282981). Conditions: HepG2 Attagene TRANS GAL4-LXRb reporter, mRNA. In a few lines:
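In this TRANS format, exogenous chimeric NR-Gal4 protein activity, not endogenous factors, drives reporter expression in transfected human HepG2 cells. Exposure lasted 24 h; reporter mRNA was read by fluorescent capillary electrophoresis.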

Test [3] addresses Hepatocyte nuclear factor 4-alpha (Homo sapiens) (UniProt P41235). Kind of test: ATG_HNF4a_TRANS: Attagene TRANS-FACTORIAL HepG2 Assay for human Hepatocyte Nuclear Factor 4 alpha (HNF4a) (AID 2282982). Conditions: HepG2 HNF4a transactivation reporter, mRNA readout. In a few lines:
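Cells used were human HepG2, transiently carrying GAL4-UAS reporter units read out against exogenous NR-GAL4 chimeras. Reporter transcript levels after 24 h dosing were quantified by fluorescent RT-PCR and capillary electrophoresis.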

Test [4] can be described thus: ATG_M_06_TRANS: Attagene TRANS-FACTORIAL HepG2 Assay for M06 Transcription Factor (Internal Marker) (AID 2282983). Conditions: HepG2 Attagene TRANS M06 internal marker reporter. A digest of the protocol:
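HepG2 cells transiently transfected with GAL4-UAS multiple reporter units, dosed 24 h. Reporter RNA reverse-transcribed, PCR-amplified, 6-FAM-labeled, HpaI-digested and quantified by capillary electrophoresis; this internal-marker signal fitted upward relative to DMSO.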

The nature of test [5]: ATG_M_32_TRANS: Attagene TRANS-FACTORIAL HepG2 Assay for M32 Transcription Factor (Internal Marker) (AID 2282984).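 Further: transcript level of a background control reporter unit measured by RT-PCR and capillary electrophoresis.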 Conditions: HepG2 Attagene TRANS M32 internal marker reporter. A digest of the protocol: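 Human hepatoma HepG2, transient MRTU transfection, 24 h treatment. RNA → RT-PCR → fluorescent primer extension → HpaI digest (2 h, 37 C) → CE. Positive-direction fit vs DMSO.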

The target in test [6] is Transcriptional activator Myb (Homo sapiens) (UniProt P10242). Put plainly: ATG_Myb_CIS: Attagene CIS-FACTORIAL HepG2 Assay for human Myeloblastosis (Myb) Proto-Oncogene Transcription Factor (AID 2282986; active means hit-call score of the fitted dose curve at least 0.9, where 1 is the maximum; inactive means score below 0.9). Conditions: HepG2 Attagene CIS-FACTORIAL Myb reporter transcription; actives raise or lower the signal. In a few lines: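 After 24 h of compound dosing, total RNA from transfected HepG2 cells is reverse-transcribed and the reporter sequences amplified, labeled and separated by capillary electrophoresis. Values come from bidirectional fitting against DMSO.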
Chain of Transcriptional activator Myb (Homo sapiens) (P10242 whole entry, looked up): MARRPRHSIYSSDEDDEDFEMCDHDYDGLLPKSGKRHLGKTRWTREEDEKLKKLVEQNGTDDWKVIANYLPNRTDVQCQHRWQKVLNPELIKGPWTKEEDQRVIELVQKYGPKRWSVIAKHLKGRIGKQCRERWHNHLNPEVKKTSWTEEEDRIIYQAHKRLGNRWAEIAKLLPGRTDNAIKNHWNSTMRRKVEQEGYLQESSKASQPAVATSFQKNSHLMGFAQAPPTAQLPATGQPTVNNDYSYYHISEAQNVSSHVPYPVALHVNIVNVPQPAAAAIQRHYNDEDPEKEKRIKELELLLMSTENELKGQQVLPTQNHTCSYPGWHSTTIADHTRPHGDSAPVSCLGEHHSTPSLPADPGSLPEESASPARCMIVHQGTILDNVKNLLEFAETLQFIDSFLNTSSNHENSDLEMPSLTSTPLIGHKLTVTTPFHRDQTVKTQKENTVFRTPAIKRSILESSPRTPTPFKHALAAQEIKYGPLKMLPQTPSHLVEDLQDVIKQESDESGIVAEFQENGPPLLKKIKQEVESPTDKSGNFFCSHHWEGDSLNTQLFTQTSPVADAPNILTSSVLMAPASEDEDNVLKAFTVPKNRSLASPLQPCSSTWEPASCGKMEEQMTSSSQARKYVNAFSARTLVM

The target of test [7] is Nuclear respiratory factor 1 (Homo sapiens) (UniProt Q16656). Put plainly: ATG_NRF1_CIS: Attagene CIS-FACTORIAL HepG2 Assay for human Nuclear Respiratory Factor 1 (NRF1) Orphan Gene (AID 2282987; active means hit-call score of the fitted dose curve at least 0.9, where 1 is the maximum; inactive means score below 0.9). The settings on record: HepG2 NRF1 cis-element reporter, Attagene multiplex; actives raise or lower the signal. In a few lines: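 Measured: fluorescent reporter-specific RT-PCR products from transfected HepG2 cells, separated by capillary electrophoresis. Exposure lasted 24 h. Analysis used bidirectional curve fitting with DMSO as negative control.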
Chain of Nuclear respiratory factor 1 (Homo sapiens) (Q16656 whole entry, looked up): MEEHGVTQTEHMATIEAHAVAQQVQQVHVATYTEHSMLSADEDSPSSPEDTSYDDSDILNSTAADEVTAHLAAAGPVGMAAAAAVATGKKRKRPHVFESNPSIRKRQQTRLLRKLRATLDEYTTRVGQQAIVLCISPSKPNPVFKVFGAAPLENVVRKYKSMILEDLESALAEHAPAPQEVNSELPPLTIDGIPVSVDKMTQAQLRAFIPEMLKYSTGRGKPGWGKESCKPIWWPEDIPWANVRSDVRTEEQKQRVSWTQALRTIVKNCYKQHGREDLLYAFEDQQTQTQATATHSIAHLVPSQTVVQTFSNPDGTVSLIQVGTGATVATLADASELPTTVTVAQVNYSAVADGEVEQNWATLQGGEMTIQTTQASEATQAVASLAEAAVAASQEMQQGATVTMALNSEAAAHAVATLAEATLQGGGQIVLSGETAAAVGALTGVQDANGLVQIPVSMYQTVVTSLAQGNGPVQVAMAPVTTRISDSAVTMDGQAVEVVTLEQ

Test [8] has as its target Nuclear receptor subfamily 4 group A member 2 (Homo sapiens) (UniProt P43354). Put plainly: ATG_NURR1_TRANS: Attagene TRANS-FACTORIAL HepG2 Assay for human Nuclear Receptor Related Protein 1 (NURR1) (AID 2282985). The settings on record: HepG2 Attagene TRANS reporter, mRNA readout. In a few lines: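 After 24 h chemical dosing, total RNA from transiently transfected HepG2 cells was reverse-transcribed and reporter cDNA PCR-amplified, FAM-labelled and analysed by capillary electrophoresis. Activity fitted in positive direction, DMSO as negative control.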

The target in test [9] is Estrogen-related receptor gamma (Homo sapiens) (UniProt P62508). Kind of test: ATG_ERRg_TRANS: Attagene TRANS-FACTORIAL HepG2 Assay for human Estrogen-Related Receptor gamma (ERRg) (AID 2282977).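 Further: hits increase reporter signal over DMSO so potencies reflect activators.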 Conditions: HepG2 Attagene TRANS reporter, ERRg transactivation. In a few lines:
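HepG2 cells transiently transfected with multiplexed GAL4-UAS reporter units driven by chimeric NR-Gal4 proteins; 24 h exposure. Reporter mRNA quantified by RT-PCR, fluorescent labelling, HpaI digestion and capillary electrophoresis; gain of signal vs DMSO.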

“And” between values parts separate entries of the source, which are not always exact repeats. Equal values may be shown once. Records with an inconclusive call do not appear. Some compounds were tested as several samples or in several runs, with calls that do not always agree. The source made the active and inactive calls. How the source made its calls, unless noted: active means hit-call score of the fitted dose curve at least 0.9, where 1 is the maximum; inconclusive means response in the unintended direction; inactive means score below 0.9.

Chain of Hepatocyte nuclear factor 4-alpha (Homo sapiens) (P41235 whole entry, looked up, the tested form may be a part): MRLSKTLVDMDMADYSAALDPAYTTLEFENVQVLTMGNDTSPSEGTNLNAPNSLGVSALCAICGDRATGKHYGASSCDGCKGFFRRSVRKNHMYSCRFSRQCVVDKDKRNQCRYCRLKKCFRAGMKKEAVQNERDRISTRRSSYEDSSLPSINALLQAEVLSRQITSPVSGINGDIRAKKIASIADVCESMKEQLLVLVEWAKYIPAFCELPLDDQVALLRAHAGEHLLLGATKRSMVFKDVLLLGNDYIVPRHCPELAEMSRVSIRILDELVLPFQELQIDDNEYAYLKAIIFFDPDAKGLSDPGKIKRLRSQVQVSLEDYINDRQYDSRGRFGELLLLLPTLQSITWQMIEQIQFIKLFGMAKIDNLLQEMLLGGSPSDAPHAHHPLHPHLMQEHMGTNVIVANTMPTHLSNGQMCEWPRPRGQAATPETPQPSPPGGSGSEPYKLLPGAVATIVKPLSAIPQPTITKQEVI
Chain of Oxysterols receptor LXR-beta (Homo sapiens) (P55055 whole entry, looked up, the tested form may be a part): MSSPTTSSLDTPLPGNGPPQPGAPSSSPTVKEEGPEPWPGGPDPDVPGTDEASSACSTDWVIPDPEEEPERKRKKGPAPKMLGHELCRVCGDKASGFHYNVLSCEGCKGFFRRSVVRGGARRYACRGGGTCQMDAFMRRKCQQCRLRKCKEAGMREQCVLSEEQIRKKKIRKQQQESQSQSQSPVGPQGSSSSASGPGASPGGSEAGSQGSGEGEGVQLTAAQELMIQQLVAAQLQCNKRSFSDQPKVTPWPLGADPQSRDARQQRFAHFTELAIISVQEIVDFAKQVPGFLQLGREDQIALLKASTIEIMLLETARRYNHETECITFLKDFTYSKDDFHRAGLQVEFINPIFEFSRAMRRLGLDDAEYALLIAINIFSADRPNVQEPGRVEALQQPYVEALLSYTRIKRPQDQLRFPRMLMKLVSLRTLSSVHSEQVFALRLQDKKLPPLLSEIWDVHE
Chain of Oxysterols receptor LXR-alpha (Homo sapiens) (Q13133 whole entry, looked up, the tested form may be a part): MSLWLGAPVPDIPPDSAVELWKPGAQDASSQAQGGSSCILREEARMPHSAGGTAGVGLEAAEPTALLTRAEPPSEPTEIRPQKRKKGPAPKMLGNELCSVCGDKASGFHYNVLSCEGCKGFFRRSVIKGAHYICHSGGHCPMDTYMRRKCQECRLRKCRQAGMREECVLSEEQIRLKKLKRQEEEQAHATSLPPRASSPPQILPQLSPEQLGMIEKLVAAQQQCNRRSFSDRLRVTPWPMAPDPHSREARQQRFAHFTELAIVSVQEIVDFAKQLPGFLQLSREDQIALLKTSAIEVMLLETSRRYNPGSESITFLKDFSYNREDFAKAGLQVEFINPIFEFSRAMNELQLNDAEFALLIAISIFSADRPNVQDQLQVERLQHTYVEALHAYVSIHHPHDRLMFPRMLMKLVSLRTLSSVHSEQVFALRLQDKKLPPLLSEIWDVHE
Chain of Nuclear receptor subfamily 4 group A member 2 (Homo sapiens) (P43354 whole entry, looked up): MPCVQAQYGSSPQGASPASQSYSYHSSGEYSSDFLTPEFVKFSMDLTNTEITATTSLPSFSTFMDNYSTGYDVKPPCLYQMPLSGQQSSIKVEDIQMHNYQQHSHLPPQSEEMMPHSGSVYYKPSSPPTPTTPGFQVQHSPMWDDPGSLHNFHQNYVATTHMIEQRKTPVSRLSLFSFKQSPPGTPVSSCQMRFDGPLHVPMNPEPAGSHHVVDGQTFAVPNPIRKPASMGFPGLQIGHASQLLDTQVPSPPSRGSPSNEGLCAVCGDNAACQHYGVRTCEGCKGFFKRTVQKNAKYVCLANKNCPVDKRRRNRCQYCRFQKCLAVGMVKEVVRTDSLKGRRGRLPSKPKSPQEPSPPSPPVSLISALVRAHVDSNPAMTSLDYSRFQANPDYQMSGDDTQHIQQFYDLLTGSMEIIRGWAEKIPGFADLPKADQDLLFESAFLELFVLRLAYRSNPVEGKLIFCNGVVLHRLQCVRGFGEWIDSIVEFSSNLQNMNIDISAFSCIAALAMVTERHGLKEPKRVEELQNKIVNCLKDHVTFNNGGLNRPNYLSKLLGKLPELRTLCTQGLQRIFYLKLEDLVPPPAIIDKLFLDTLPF
Chain of Estrogen-related receptor gamma (Homo sapiens) (P62508 whole entry, looked up, the tested form may be a part): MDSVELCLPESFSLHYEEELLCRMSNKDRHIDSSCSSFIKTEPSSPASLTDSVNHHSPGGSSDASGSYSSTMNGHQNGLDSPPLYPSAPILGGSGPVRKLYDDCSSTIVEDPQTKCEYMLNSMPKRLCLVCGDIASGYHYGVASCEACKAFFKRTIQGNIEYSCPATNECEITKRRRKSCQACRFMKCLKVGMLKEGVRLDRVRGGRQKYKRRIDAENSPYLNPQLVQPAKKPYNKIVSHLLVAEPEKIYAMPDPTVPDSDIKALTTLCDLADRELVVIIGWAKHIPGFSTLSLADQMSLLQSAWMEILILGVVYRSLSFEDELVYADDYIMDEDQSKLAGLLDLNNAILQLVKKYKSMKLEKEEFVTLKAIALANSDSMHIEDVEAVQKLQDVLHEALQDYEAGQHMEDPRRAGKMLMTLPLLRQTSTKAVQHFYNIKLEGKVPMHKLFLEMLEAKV

Consider `CCNc1nc(NC(C)C)nc(SC)n1`, for which the outcome in test [1], in test [2], in test [3], in test [4], in test [5] and in test [6] was inactive. For the same molecule, the result in [7] was inactive.

For the molecule `ClC1=C(Cl)[C@]2(Cl)[C@@H]3[C@@H]4C[C@@H]([C@H]5O[C@@H]45)[C@@H]3[C@@]1(Cl)C2(Cl)Cl`, the molecule was classed as inactive in test [4], in test [5], in test [6] and in test [7].

Regarding `CCCCCCCCCc1ccc(O)cc1`, the molecule was called inactive in [1], in test [2], in [3], in [4], in test [5] and in test [8]. In addition, the molecule was classed as inactive in test [6] and in [7]. Further, the AC50 in [6] was 157 µM (active); in [7] it was 174 µM (active).

For the molecule `COc1ccc(O)c(C(C)(C)C)c1`, the molecule was called inactive in [4], in test [5], in test [6] and in test [7].

As for `ClC1=C(Cl)[C@]2(Cl)[C@@H]3[C@@H](Cl)[C@H]4O[C@H]4[C@@H]3C1(Cl)C2(Cl)Cl`, the result in test [2], in test [4] and in [6] was inactive. The AC50 in test [7] is 150 µM (active).

Regarding `CCCCCCCCOC(=O)c1ccccc1C(=O)OCCCCCCCC`, the molecule was called inactive in [5], in [6] and in test [7].

`CCC(C)c1cc([N+](=O)[O-])cc([N+](=O)[O-])c1O` (configuration not stated): the molecule was classed as inactive in [9], in test [1], in test [2], in [3], in test [4] and in test [6]. The call in test [7] was inactive.

Take `Oc1c(Cl)c(Cl)c(Cl)c(Cl)c1Cl`: the molecule was called inactive in test [1], in [2], in test [3], in test [4], in [5] and in test [8]. Besides, the molecule was called inactive in test [6] and in test [7]. In addition, the AC50 in test [7] was 12.5 µM (active) and 25.7 µM (active).

With `C1CC2OC2CC1C1CO1` (configuration not stated), the molecule was called inactive in test [5], in [6] and in [7].

On to `CCSC(=O)N(CC)C1CCCCC1`, for which the outcome in [2], in test [6] and in test [7] was inactive.

For the molecule `C=CC(=O)NCNC(=O)C=C`, the molecule was classed as inactive in [2], in [4], in test [8], in [6] and in test [7].

With `CCOP(=S)(OCC)SCSC(C)(C)C`, the AC50 is 12 µM (active) and 12.9 µM (active) in test [1]; 20.2 µM (active) and 27.7 µM (active) in test [2]. The molecule was called inactive in test [3], in [4], in test [5], in test [8], in test [6] and in test [7].
